The supplement of paper PMC10681739

What was measured:
ETS1 [1] = target: T1, ETS1 (UniProt P14921); assay: ETS1 binding intensity (PBM fluorescence), ETS1 alone (arbitrary fluorescence units); higher = stronger binding; conditions: ETS1 concentration 1 nM; RUNX1 concentration 0 nM
T1 sequence: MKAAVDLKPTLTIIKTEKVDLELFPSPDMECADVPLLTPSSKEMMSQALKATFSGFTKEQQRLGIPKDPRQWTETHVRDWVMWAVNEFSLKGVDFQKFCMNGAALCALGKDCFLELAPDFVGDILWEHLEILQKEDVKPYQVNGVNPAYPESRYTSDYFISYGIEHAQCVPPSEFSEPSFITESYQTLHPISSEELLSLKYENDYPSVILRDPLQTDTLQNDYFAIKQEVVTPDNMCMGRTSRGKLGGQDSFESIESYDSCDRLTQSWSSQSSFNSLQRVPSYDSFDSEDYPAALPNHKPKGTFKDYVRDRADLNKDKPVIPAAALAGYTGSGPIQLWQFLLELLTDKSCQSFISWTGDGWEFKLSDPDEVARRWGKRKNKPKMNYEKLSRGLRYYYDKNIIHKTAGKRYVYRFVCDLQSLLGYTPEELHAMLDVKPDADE

ETS1 [2] = target: T1, ETS1; assay: ETS1 binding intensity (PBM fluorescence) in presence of RUNX1, normalised to ETS1-only experiment (arbitrary fluorescence units); higher = stronger binding; conditions: ETS1 concentration 1 nM; RUNX1 concentration 25 nM

Sequence	ETS1 binding intensity (ETS1 [1])	ETS1 binding intensity (ETS1 [2])
CTCGGCGCGACGGATATTCCCGTGACCGCCGGGTTC	672	920
CACCTGCCTTGCTTCCTGCGGTGCAACCGGCGGGAG	499	585
GGCAGGAGCTTCCGGCTCAGCCCTGCGGCCTGTGCC	498	768
CTCCCACGCTCCCCTTCCGGCCCCGCAGCGCTGTGA	804	746
AGAACAGGATGTTCTGAGTACAGCATGAACCTCAAA	1280	1210
TGACTCACCTTCCTGTAGGTTGGTTTTCTGCATATC	472	308
GGTTTCACTTCCTGCGTTGGGCCTTGTGGCCTCCTT	783	787
GCAGTCGCTAAGGGCGGAAACCACTGTTTGGGAGCT	2110	3180
GCGCGGCGCGACCGGACGCTGCGGGCGGGGAAGAGG	3230	5990
CTTCCATCCAGGAAGCTTGTGGTGCAACAGCAGTGT	840	1100
GGTTTTGGTAGGAAGGAAAGTGGTTTTCATAGGAAG	588	598
AGCGGCTCCTTCCGGCGGCGCGGGTTCCCTTCCCTC	624	581
CCACGCCCCCTCCTTCCGCTGCGGGAGATAGCCACT	787	751
GCATGTTCAAAAGGATGTGGGTGCTTACCTAGTGCC	956	1230
TCAAGAGGGTGTGGAGGAAGTGGGTTACAAGCACTT	1450	1940
GCACCGTCCCAGCATCCGGACACCACAGCGGCCCTT	602	530
GTGTTCAGACGGAAGCGTTATTCAGTGGTCAGAGCA	741	1070
CCATTTCCTGATTCTAATGTTCATCAACCACTTTTG	504	397
ATCAAAGAACGGATATTGCTGTGACACCGCGGGGAC	1380	1560
TTCTTAGCAGAGGAAGCTGTTTGCGGGGAAAAAGGG	1120	2200
CTGCTGGGCCCCTTCCTGTCAGCGGTTGCTCTTTAC	673	716
GGGAGGAAGTGTGAAGGGACTTTTGTGGTGAGTGAT	549	910
CTGTCCACATAAGGAAGTTGGGACCACAAGGTCTTT	870	1350
GCTGTCCATTTCCGAGATGTTAATGCGGGATCTTGC	408	628

Sequence	ETS1 binding intensity (ETS1 [1])	ETS1 binding intensity (ETS1 [2])
CCACTCCAGGAAACTCCTCCAGGTGAGCCCACAACT	500	474
GCTTAGGCTCTTTCCTGTGTGGTGAGCACTAACCTC	488	324
TGGGGTGGGGTGGGAAGTGCCAGCGGTCTGGGTGTC	537	486
CAAGAATGAGAAAGGAAGCTGGCGGTTGGGCAGGTG	890	1260
GCTTTGCAGTTTCCTCTGTGGAACACCACACACAGT	418	494
GCAGCCAGGGTAGGAAGTGGTAAGACCTCCCTGTGA	893	1230
TGCCCAGTACTTCCTCTTGTGGGGGAGCACAACTTG	569	424
TGGCTACCCGGAAGGCGCGTTGGCTGCGGCTACGCA	549	926
GCTTACGTCACGTCCGGCGCCTGCGGCCCACCCCTC	592	506
GTGCCACTGAGAGGAAGGGGGCAACCACAGTGGGAG	367	590
CCTGACTCTGGGTTTCCTCCCAGCCACAGACACCTG	459	412
GGGAGGGCGGAAGGCGGCTCTGCGGCAGCAAGCCCC	476	341
GGTTGTGGAGTAGGATGTGGTGTCTAGCTTTCAGCA	588	568
GGTCTGGAGGATGTTTGCAGCTGCTGTGGGTGGTGG	586	530
GCACAGGAAAAGCTGCTTTCCGCGTGGTAAATTCAA	484	446
TAGCCATCGTGCAAAGGATGTGGTGAAGTCAGTCAG	942	2620
TCAGTGCACTCGGATGTTGGCCGCAGTTGGGGTTAT	453	422
CCTCCCGGCTTCCGTTCCTTGACCACCTCCTTCTCG	560	501
GGCGGAACTTGTGCGTACGCTGGAAAACCGCTGGGG	385	545
CGCCGTAGGAGGAAGCCGCGGCCGCAACGCTCCTGG	454	816
CTTCCCTTGCCCCGGAAAAGGGCGGTAAGAGGGAGC	1200	1160
CCCTTTTCCTTCCGGCCTGTGCGGCTTATAAGATCT	736	1090
TGAGGGCATAGGAAGTGATGGCCGCAAGGGGATGCC	1860	2390
AGGCGAAGGATGACTTCCTGCGGCACTACACAGTGT	610	656

Sequence	ETS1 binding intensity (ETS1 [1])	ETS1 binding intensity (ETS1 [2])
CATCAAAAACAGAGGAAGCCACAGCAAATTGCTGCC	523	418
GACCTGACAACATCCTGGCGCAGTGGGTTGGCCCTG	496	420
GCTGCTGTAGTCGCTTCCTGCGGCCAGCCCGGGTTC	526	528
CCCGCTTCCGCGTTTTACTCGGTGCCCGCAGCGCCG	445	389
CTTGCTTGAGTCACAGGAAACCACTCAGAGGCTAAC	2600	2860
GGAGCGACGGAAGCACCTGAAGCGGTCTTTCCCCGA	514	349
GATCTGCTTGGCTTCCTGTGGTCGCTGACTCACAGT	905	1010
AGGAGTGACGAGGCGGACGTGCGGGGGCGGGGGTGT	461	458
ACACCGCTCAGGAAGACAAAGCCACACCTCACACCA	443	358
CTTCAGGGGTGGGGCTTCCTGCCGCAGAGCCGCCTT	543	557
GGGGGCAGGAAGCAGTGCAGCTCCTTAACCCACTTC	842	892
TGGCCAGGAAGCCACTCGATTGCCGGCGCCCGCAGC	415	458
GTATTTATTTCCTCTTCGAAGAAATGCGGGGGTGCC	473	438
GAGGTTGGGAAGTTCTTCCTTTGGTCTGACCACAGT	453	596
GCCTGAAGCAGAGGATGTGGCTTCTGGCCCTCCCCT	1460	1800
CGAGCTATTTACTTCCTGCGGGTGCACAGGCTGTGA	654	475
AGCACAGGTTCCCAGGAAATGTGGGTTGAACAAGGC	1250	1250
GGTGCCAAGGGCAGAGGATGTGGTGAGGTGTGGAGG	999	4410
TCACTCCTCTTCCTTCCTGCCACCCACAGGGTCAGC	532	378
GCTACGGGTTCCCCGGATGGAGCCGCAGTCCGGCCG	858	715
GCTAAAGGAAGCTCTGTACAGCTGTGGTAAGGTGGC	552	792
ATGCGAGTCTGCTTCCTGCCACAAATCACAATTTGA	665	686
AGGTACTCACCATTCCGGCGGTTGCTACTGTCACTG	459	428
